# Assay results as given in PubChem BioAssay AID1053124 (Broad Institute, 2014).
# Potency and affinity values are given separately. The source made the active and inactive calls.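 The calls were made as follows: active = cell killing whose fitted half-effect concentration is at most twice the top valid dose tested; inconclusive = flat curve with 30 to 70% killing, or a poor fit; inactive = effect in the rising direction, plus the rest.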
# Experiment: A549 cell cytotoxicity, dose response, cytotoxicity control, ATP luminescence, cherry-pick, set 2 (AID 1053124);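 also: 0% = neutral control wells and -100% = mitoxantrone 10 µM positive control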
# Conditions: A549 viability, ATP luminescence (CellTiter-Glo), 72 h; series mostly up to 26 µM; activity change, negative = cytotoxicity: at the top concentration
row,Compound,"activity change, negative = cytotoxicity"
1,Cc1cc(-n2c(=O)c(C#N)cc3c(=O)n4ccccc4nc32)no1,-5.71% (inactive)
2,COCCCOc1cc(NCc2ccccc2)c2ncn(C(C)C)c2c1,1.48% (inactive)
3,N=c1c(C(=O)NCC2CCCO2)cc2c(=O)n3ccccc3nc2n1Cc1ccc(Cl)cc1 (stereo not given),-16.8% (inactive)
4,CCCN1CCc2c(sc(NC(=O)C3CCN(S(=O)(=O)c4cccs4)CC3)c2C(N)=O)C1,-11.7% (inactive)
5,CCOC(=O)c1cc2c(=O)n3ccccc3nc2n(CCCOC)c1=NC(=O)c1ccncc1,-2.23% (inactive)
6,COc1ccc(C2C3=C(CC(C)(C)CC3=O)N(C)C3=C2C(=O)CC(C)(C)C3)cc1,-10.4% (inactive)
7,O=C1CCc2cc(S(=O)(=O)NC(Cc3ccccc3)C(=O)NCCC3=CCCCC3)ccc2N1 (stereo not given),8.84% (inactive)
8,Cc1oc(/N=C/c2ccc(F)cc2)c(C#N)c1C,0.872% (inactive)
9,COc1cc(/C=C(\C#N)C(=O)NC(C)C)cc(Cl)c1O,-7.73% (inactive)
10,O=C(/C=C/c1ccccc1)C1=C(O)C(=O)N(CCO)C1c1ccc2c(c1)OCO2 (stereo not given),-9.53% (inactive)
11,CNNC(=S)NC1CC2CC1C1C=CCC21 (stereo not given),-2.33% (inactive)
12,Nc1ccc(C#Cc2ccc3c(=O)c4ccccc4oc3c2)cc1,-9.82% (inactive)
13,COc1ccc(CCNC(=O)CSc2cn(Cc3cccc(C)c3)c3ccccc23)cc1OC,-20.8% (inactive)
14,S=C(NCC1CCCO1)N1CCN(Cc2ccccc2Cl)CC1 (stereo not given),-0.535% (inactive)
15,COc1ccc(C2CC(c3cccs3)=NN2c2nc(C)c(C(C)=O)s2)cc1OC (stereo not given),-26.6% (inactive)
16,N#Cc1c2ccc(O)cc2n2ccccc12,-20.3% (inactive)
17,CCC(=O)N1C(C(=O)NCc2ccc(OC)cc2)CSC1c1ccc(OC)cc1 (stereo not given),-4.91% (inactive)
18,COc1cc(C(=O)OCC(C)=O)cc(NC(=O)c2ccco2)c1OC,-0.686% (inactive)
19,Clc1ccccc1C1=CC(c2ccco2)n2ncnc2N1 (stereo not given),-3.99% (inactive)
20,CCn1c(=NC(=O)CSC(C)=O)sc2cc(OC)ccc21,-8.33% (inactive)

row,Compound,"activity change, negative = cytotoxicity"
1,Nn1c(SCC(=O)N2CCCC2)nnc1-c1cccs1,2.35% (inactive)
2,COc1ccc(C(=O)Oc2cc(N)n(S(=O)(=O)c3ccccc3)n2)cc1,7.59% (inactive)
3,CC1CC(C)CN(CCCNC(=O)CCC(=O)N2CC(C)Oc3ccccc32)C1 (stereo not given),-7.74% (inactive)
4,N=c1oc2cc(O)ccc2cc1C(=O)Nc1nc2ccccc2s1,-10.5% (inactive)
5,O=C(O)c1ccc(N/N=C/c2ccc(-c3ccccc3Cl)o2)cc1,-2.95% (inactive)
6,CCOc1ccc2nc(NCCCNS(=O)(=O)c3ccc(F)cc3)c(C#N)cc2c1,7.23% (inactive)
7,CC(C)OCCCn1c(=N)c(C(N)=S)cc2c(=O)n3ccccc3nc21,-4.01% (inactive)
8,COc1cccc(N2CCN(C(=O)C3CCCN(S(=O)(=O)c4cnc[nH]4)C3)CC2)c1 (stereo not given),-0.022% (inactive)
9,CC1=C(C(=O)N2CCN(c3cc(C)ccc3C)CC2)C2(CCCCC2)OC1=O,-8.35% (inactive)
10,CCOc1ccccc1N=c1oc2cc(O)ccc2cc1C(=O)NCC1CCCO1 (stereo not given),-11.2% (inactive)
11,CCC(C)NC(=S)N1CCN(Cc2ccc3c(c2)OCO3)CC1 (stereo not given),1.85% (inactive)
12,CNC(=O)c1ccc(NC(=O)c2cccc(C(F)(F)F)c2)cc1,-2.51% (inactive)
13,CC1CCN(S(=O)(=O)N2CCC(C(=O)NC3CCCC3)CC2)CC1,-6.82% (inactive)
14,COc1cc(C(c2c(C(=O)O)[nH]c3ccccc23)c2c(C(=O)O)[nH]c3ccccc23)ccc1OCc1ccccc1,2.4% (inactive)
15,CCOC(=O)c1c(NC(=O)CSc2ncccn2)sc2c1CCN(Cc1ccccc1)C2,-20.4% (inactive)
16,Cc1cccn2c(=O)c(/C=C(\C#N)C(N)=O)c(Oc3ccccc3)nc12,6.25% (inactive)
17,O=C(NCc1ccc(F)cc1)C1CCCN1C(=O)Nc1cccc(F)c1 (stereo not given),1.44% (inactive)
18,CCC(C)n1c(=N)c(C#N)cc2c(=O)n3cccc(C)c3nc21 (stereo not given),-3.92% (inactive)
19,CC(=O)NNc1cc(N2CCOCC2)nc(N2CCOCC2)n1,-2.48% (inactive)
20,COc1cccc2c(=O)c3c(cnn3C)n(C)c12,-8.72% (inactive)
